Laboratory results: PubChem BioAssay AID1645849 (National Center for Advancing Translational Sciences (NCATS), 2021)
Results filed as inconclusive are left out. Entries that show only a call come without a potency. Activity calls are given as the source filed them. Calls follow the shape of the dose curve; as a rule, active = well fitted inhibition curve with a large enough effect in the repeat runs; inconclusive = weak or mixed curves; inactive = no such curve, though single readings can be large or run the other way.

Experiment: Comparison of Janus kinase inhibitors to block the type I interferon pathway in human skeletal muscle cells: JAK inhibition assay
Conditions: IFN pathway HiBiT reporter; series mostly up to 45.9 µM
From the text: Assay Submitter: Travis B. Kinder Ph.D.
National Center for Advancing Translational Sciences (NCATS)
The family of Janus kinases (JAK1, JAK2, JAK3, TYK2) mediate signal transduction from cytokine receptors through phosphorylation and activation of intracellular signaling pathways and transcription factors. Small molecule antagonists of JAKs (jakinibs) have been developed with varying selectivity for the use in malignancies and immune regulation. […] We have assayed a library of 48 jakinibs for their ability to inhibit the JAK1/TYK2-dependent type I interferon (IFN) - major histocompatibility complex (MHC) class I pathway in human skeletal muscle cells genome-engineered to fuse a pro-luminescent HiBiT peptide to endogenous MHC class I.
The assay utilized CRISPR/Cas9 genome-engineered immortalized human myoblasts, C25cl48, where a pro-luminescent reporter HiBit was fused to the C-terminus of endogenous MHC class I allele HLA-B*08:01 (HLA-B HiBit myoblasts) (Kinder et al., 2020). […] After 24 hrs of treatment, cells were assayed by Nano-Glo HiBiT Lytic Detection System (Promega) and luminescence measured by a ViewLux 1430 Ultra HTS (Perkin Elmer). […]
7; Detector; 5 sec; Measure luminescence with ViewLux 1430 Ultra HTS (Perkin Elmer). […]

Row | SMILES | Potency
1 | CC(C)(O)/C=C\C(=O)[C@](C)(O)[C@H]1[C@H](O)C[C@]2(C)[C@@H]3CC=C4[C@@H](C=C(O)C(=O)C4(C)C)[C@]3(C)C(=O)C[C@@]12C | 5.65 µM (active)
2 | CC1CCCCCC(=O)c2c(O)cc(O)cc2CC(=O)O1 (configuration not stated) | inactive
